Measurements: the supplement of paper PMC4840960
± gives the standard deviation of the averaged measurements.

These compounds were tested on E18 rat cortical neuron-glia co-culture (assay: fiber score / MBP score (myelination specific beyond OL differentiation) (ratio); higher = more myelination-specific MBP alignment). Conditions: 5 µM; treatment time: 8 days (DIV5-DIV13).
Summary of the method: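 Library compounds were applied at 1 or 5 µM in myelination medium, DIV5 to DIV13, to primary E18 rat cortical co-cultures grown at 20,000 cells/well in 96-well plates. After 4 % paraformaldehyde fixation and MBP/Olig2/DAPI immunostaining, four 10X fields per well in duplicate wells were scored. Each value is continuous MBP fiber length per Olig2+ nucleus divided by thresholded MBP area × intensity per Olig2+ nucleus.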

| SMILES | fiber score / MBP score |
| --- | --- |
| Cn1nnc2c(C(N)=O)ncn2c1=O [Temozolomide] | 0.773 |
| CCCCC(=O)O[C@H]1CC[C@H]2[C@@H]3CCc4cc(O)ccc4[C@H]3CC[C@]12C [Estradiol valerate] | 1.04 |
| CCCSc1ccc2[nH]c(NC(=O)OC)nc2c1 [Albendazole] | 0.0787 |
| CC(N)C12CC3CC(CC(C3)C1)C2 (centres undefined) [Rimantadine] | 0.737 |
| Cc1occc(=O)c1O [Maltol] | 0.672 |
| CC1(C)O[C@@H]2C[C@H]3[C@@H]4CCC5=CC(=O)C=C[C@]5(C)[C@@]4(F)[C@@H](O)C[C@]3(C)[C@]2(C(=O)CO)O1 [Triamcinolone Acetonide] | 1.32 |
| CC12CC3CC(C)(C1)CC(N)(C3)C2 [Memantine] | 0.838 ± 0.13 |
| NS(=O)(=O)c1cc2c(cc1C(F)(F)F)NCNS2(=O)=O [Hydroflumethiazide] | 0.763 |
| CCc1cccc2c3c([nH]c12)C(CC)(CC(=O)O)OCC3 (centres undefined) [Etodolac] | 1.38 |
| Cc1ccc(S(=O)(=O)NC(=O)NN2CCCCCC2)cc1 [Tolazamide] | 0.729 |
| C#C[C@]1(O)CC[C@H]2[C@@H]3CCC4=Cc5oncc5C[C@]4(C)[C@H]3CC[C@@]21C [Danazol] | 0.557 |
| O=C(O[C@H]1[C@H](Oc2ccccc2COC(=O)C2(O)C=CCCC2=O)O[C@H](CO)[C@@H](O)[C@@H]1O)c1ccccc1 (some centres undefined) [Tremulacin] | 2.76 |
| Cc1ccc(C)c(OCCCC(C)(C)C(=O)O)c1 [Gemfibrozil] | 0.995 |
| COc1ccc2cc(CCC(C)=O)ccc2c1 [Nabumetone] | 1.17 |
| COC(=O)C1=C(C)NC(C)=C(C(=O)OC)C1c1ccccc1[N+](=O)[O-] [Nifedipine] | 0.919 |
| C[C@H]1C[C@@H]2[C@H]([C@@H](O)C[C@@]3(C)[C@H]2CC[C@]3(O)C(=O)CO)[C@@]2(C)C=CC(=O)C=C12 [Methylprednisolone] | 1.01 |
| Clc1ccc2nsnc2c1NC1=NCCN1 [Tizanidine] | 0.443 |
| CCCc1cc(=O)[nH]c(=S)[nH]1 [Propylthiouracil] | 0.854 |
| Cc1cn([C@H]2C=C[C@@H](CO)O2)c(=O)[nH]c1=O [Stavudine] | 0.637 ± 0.27 |
| CC1(C)O[C@@H]2C[C@H]3[C@@H]4C[C@H](F)C5=CC(=O)C=C[C@]5(C)[C@@]4(F)[C@@H](O)C[C@]3(C)[C@]2(C(=O)CO)O1 [Fluocinolone Acetonide] | 0.825 |

| SMILES | fiber score / MBP score |
| --- | --- |
| NC1CCN(c2nc3c(cc2F)c(=O)c(C(=O)O)cn3-c2ccc(F)cc2F)C1 (centres undefined) [Tosufloxacin] | 0.665 |
| CCN1CCC[C@H]1CNC(=O)c1c(O)c(Cl)cc(Cl)c1OC [Raclopride] | 0.709 |
| CCOc1ccc2ccccc2c1C(=O)N[C@@H]1C(=O)N2[C@@H]1SC(C)(C)[C@@H]2C(=O)O [Nafcillin] | 0.777 |
| COc1c(N2CCNC(C)C2)c(F)cc2c(=O)c(C(=O)O)cn(C3CC3)c12 (centres undefined) [Gatifloxacin] | 0.609 |
| CC(C)[C@H]1CC[C@H](C(=O)N[C@H](Cc2ccccc2)C(=O)O)CC1 [Nateglinide] | 0.739 |
| O=c1[nH]c(=O)n([C@H]2C[C@H](O)[C@@H](CO)O2)cc1F [Floxuridine] | 1.71 |
| COc1ccccc1OCC(O)CN1CCN(CC(=O)Nc2c(C)cccc2C)CC1 (centres undefined) [Ranolazine] | 0.697 |
| OC(CCN1CCCCC1)(c1ccccc1)C1CCCCC1 (centres undefined) [Trihexyphenidyl] | 0.486 |
| CC(=O)O[C@]1(C(C)=O)CC[C@H]2[C@@H]3C[C@H](C)C4=CC(=O)CC[C@]4(C)[C@H]3CC[C@@]21C [Medroxyprogesterone acetate] | 0.549 |
| CC(=O)Oc1ccccc1C(=O)Nc1ncc([N+](=O)[O-])s1 [Nitazoxanide] | 1.61 |
| C=C[C@H]1CN2CC[C@H]1C[C@H]2[C@H](O)c1ccnc2ccc(OC)cc12 [Quinine] | 0.644 |
| C[C@H]1O[C@@H](O[C@H]2[C@@H](O)C[C@H](O[C@H]3[C@@H](O)C[C@H](O[C@H]4CC[C@@]5(C)[C@H](CC[C@@H]6[C@@H]5C[C@@H](O)[C@]5(C)[C@@H](C7=CC(=O)OC7)CC[C@]65O)C4)O[C@@H]3C)O[C@@H]2C)C[C@H](O)[C@@H]1O [Digoxin] | 1.46 |
| CN(C)CCC=C1c2ccccc2COc2ccccc21 [Doxepin] | 0.732 ± 0.042 |
| C[C@H](N[C@@H](CCc1ccccc1)C(=O)O)C(=O)N1CCC[C@H]1C(=O)O [Enalaprilat] | 0.731 |
| COc1ccc(/C=C/C(=O)Nc2ccccc2C(=O)O)cc1OC [Tranilast] | 0.89 |
| CNC(=N)NCCC[C@H](N)C(=O)O | 0.854 |
| NS(=O)(=O)c1cc2c(cc1C(F)(F)F)NC(Cc1ccccc1)NS2(=O)=O (centres undefined) [Bendroflumethiazide] | 0.559 |
| COCCOC(=O)C1=C(C)NC(C)=C(C(=O)OC(C)C)C1c1cccc([N+](=O)[O-])c1 (centres undefined) [Nimodipine] | 0.338 |
| CC(=O)OCC(=O)[C@@]1(O)CC[C@H]2[C@@H]3CCC4=CC(=O)CC[C@]4(C)[C@H]3C(=O)C[C@@]21C [Cortisone acetate] | 0.732 |
